PubChem BioAssay (NCI)
Where “and” joins values, the source holds several entries; their conditions need not be identical. Equal values may be shown once. About 79,000 compounds went through this panel and 15% of them were active in at least one assay; those are over-represented in the sample as a whole. Calls of active or inactive are those of the source. Rule as the data show it: active = growth inhibition above about 70%; inactive = the rest. Where a SMILES comes first, the peptide text is derived from it.

How the values were obtained:
[1] = NCI Yeast Anticancer Drug Screen. Data for the rad50 strain (AID 155);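 also: 0% = growth of vehicle-only cultures of the same strain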; settings: S. cerevisiae rad50 strain growth inhibition, hits give high values; at 50.0 µM unless noted
How it was run: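 DNA repair mutant yeast, compound exposure, growth read-out; inhibition is taken relative to vehicle.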

[2] = NCI Yeast Anticancer Drug Screen. Data for the mec2-1 strain (AID 157); settings: S. cerevisiae mec2-1 strain, hits give high values; at 50.0 µM unless noted
How it was run: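 Each compound was tested on mec2-1 yeast, a strain altered in DNA damage repair or cell cycle control. Growth inhibition is reported relative to vehicle.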

[3] = NCI Yeast Anticancer Drug Screen. Data for the sgs1 mgt1 strain (AID 161);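 also: 0% = growth of cultures given vehicle only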; settings: S. cerevisiae sgs1 mgt1 strain, hits give high values; at 50.0 µM unless noted
How it was run: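 Genetically altered yeast, compound exposure, growth inhibition relative to vehicle.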

[4] = NCI Yeast Anticancer Drug Screen. Data for the cln2 rad14 strain (AID 165);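 also: 0% = growth equal to vehicle treated cultures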; settings: S. cerevisiae cln2 rad14 strain, hits give high values; at 50.0 µM unless noted
How it was run: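 Test compounds were added to cln2 rad14 yeast cultures; inhibition of growth was then determined by comparison with vehicle treatment.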

[5] = NCI Yeast Anticancer Drug Screen. Data for the bub3 strain (AID 167); settings: S. cerevisiae bub3 mutant strain, hits give high values; at 50.0 µM unless noted
How it was run: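 In this screen, a yeast mutant lacking normal mitotic checkpoint function is challenged with compound. Relative growth versus vehicle gives the inhibition value.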

[6] = NCI Yeast Anticancer Drug Screen. Data for the mlh1 rad18 strain (AID 175); settings: S. cerevisiae mlh1 rad18 strain growth inhibition, hits give high values; at 50.0 µM unless noted
How it was run: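 Inhibition values reflect reduced growth of mutant yeast versus vehicle-treated controls following compound exposure; the mutations affect DNA damage repair.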

Measured: growth inhibition

COC(=O)CCSCc1ccccc1
inactive: [1] 2.65% | [2] 2.55% | [3] -1.6% | [4] -10% | [5] 4.8% | [6] 3.55%

COc1cc2c(c3oc4c(O)cccc4c(=O)c13)CC(C(C)(O)CO)O2 (centres undefined)
inactive: [1] 24.2% | [2] -11.6% | [3] -23.4% | [4] -9.25% | [5] -42.8% | [6] -33.6%

CC12OC3(C)C4CC1C1(C)OC4(C)C3C(O)C21 (centres undefined)
inactive: [1] -0.8% | [2] 4.8% | [3] -3.7% | [4] -16.6% | [5] -6.5% | [6] 10.3%

COc1cc(CC(C(=O)O)C(C)C(=O)c2ccc3c(c2)OCO3)cc(OC)c1OC (centres undefined)
inactive: [1] -4.75% | [2] 0.1% | [3] -11.9% | [4] -24.6% | [5] -10.4% | [6] -15.8%

C=C=C(C)[Si](C)(C)C
inactive: [1] -14.8% | [2] 3.85% | [3] -29.9% | [4] -3.25% | [5] -51.5% | [6] -45.9%

CN(C(=O)c1ccc([N+](=O)[O-])cc1)C(c1ccco1)P(=O)(c1ccccc1)c1ccccc1 (centres undefined)
active: [1] 71.1%
inactive: [2] 36.4% | [3] 56.5% | [4] 0.4% | [5] 46.2% | [6] 26.4%

Cc1nn(C(=O)c2ccc(Cl)cc2)c2c1C(c1ccc([N+](=O)[O-])cc1)SC(N)=N2 (centres undefined)
inactive: [1] -14.8% | [2] 7.4% | [3] 16.4% | [4] -16.8% | [5] -16.1% | [6] -4.1%

CC(O)(c1ccccc1)c1ccccc1
inactive: [1] -13.3% | [2] -1.75% | [3] -25.6% | [4] -16.8% | [5] -2.3% | [6] -33.3%

CC(C)(C)OC(=O)NCCCCC(N)C(N)=O (centres undefined)
inactive: [1] -19.6% | [2] -32.2% | [3] -31.9% | [4] 15.8% | [5] 5.15% | [6] -1.95%

Cc1ccc(Nc2nc(-c3ccc(-c4ccc([N+](=O)[O-])cc4)o3)cs2)cc1
inactive: [1] 20.5% | [2] 19.5% | [3] 31.8% | [4] 31.5% | [5] 28.7% | [6] 44%

CCCCCCCCCCCCC
inactive: [1] -36.4% | [2] -45.8% | [3] -18.2% | [4] 3.7% | [5] -50% | [6] -20.9%

C[N+](C)(C)CC(O)C[N+](C)(C)C
inactive: [1] 12.1% | [2] 6.15% | [3] 3.6% | [4] -42.1% | [5] -3.5% | [6] 22.7%

Cc1ccc(C)n1-n1c(Cc2ccc(Cl)cc2)n[nH]c1=O
inactive: [1] 8.5% | [2] 3.05% | [3] 16% | [4] 8.05% | [5] -4.4% | [6] 13.1%

CC(C)CC(C(=O)NC1CCCCC1)N1C(=O)c2ccccc2C1=O (centres undefined)
inactive: [1] -17.1% | [2] 1.9% | [3] -4.3% | [4] -8.2% | [5] -4.4% | [6] 20.7%

O=C(CCCN1CCC2(CC1)CC(=O)N(N1CCOCC1)C2=O)c1ccc(F)cc1
inactive: [1] -4.65% | [2] 6.1% | [3] 2.75% | [4] 4.5% | [5] -3.4% | [6] 14.9%

CCOC(=O)/C(C#N)=C/c1cccc([N+](=O)[O-])c1
inactive: [1] 4.9% | [2] 4.8% | [3] 7.05% | [4] -11.6% | [5] 34.1% | [6] 31.2%

CSc1ccc(NC(=O)c2ccc(Cl)cc2)cc1
inactive: [1] -13.7% | [2] -6.05% | [3] -6.45% | [4] -22.7% | [5] 5.25% | [6] -3.35%

CC(C)N1C(=O)NC2C1NC(=O)N2C(C)C (centres undefined) (tested in a mixture with another compound)
inactive: [1] -14.8% | [2] -5.2% | [3] -1.15% | [4] 22.4% | [5] -12.8% | [6] -3.05%

O=C(Nc1ccccc1)Nc1ccc2c(c1)oc1ccccc12
inactive: [1] 8.85% | [2] 6.7% | [3] 9.6% | [4] 28% | [5] 10.9% | [6] 25.6%

Cc1cccc(C)c1NC(=S)N/C=C(\C#N)C(N)=O
inactive: [1] -53.2% | [2] -72.2% | [3] -25% | [4] -21.6% | [5] -8.65% | [6] -49.4%

Cc1cc(=O)oc2c(C)c(OCCCOc3ccc4c(C)cc(=O)oc4c3C)ccc12
inactive: [1] -29.8% | [2] -15.6% | [3] -6.1% | [4] 11.1% | [5] -30.8% | [6] -34.3%

NNC(=O)Oc1cccc2ccccc12
inactive: [1] 22.1% | [2] 19.3% | [3] 9.9% | [4] -4.4% | [5] 36.4% | [6] 42.5%

Cc1ccc(C(=O)C2C(=O)C(=O)OC2C2OC(=O)C(=O)C2C(=O)c2ccc(C)cc2)cc1 (centres undefined)
inactive: [1] 43.8% | [2] 25.1% | [3] 39.5% | [4] 31.2% | [5] -4.55% | [6] 42.8%

CCC(C)C/C(C)=N/Nc1ccc([N+](=O)[O-])cc1[N+](=O)[O-] (centres undefined)
inactive: [1] -0.4% | [2] 7.85% | [3] 0.65% | [4] -16.4% | [5] 12.7% | [6] -6.25%

COc1ccc(OC(C)C(=O)O)c2c(=O)ccccc12 (centres undefined)
inactive: [1] 13.9% | [2] 10.7% | [3] -5.2% | [4] 25.2% | [5] 5.7% | [6] 22.1%

OC(c1ccc(OCc2ccccc2)cc1)c1ccccn1 (centres undefined)
inactive: [1] -1.15% | [2] -0.65% | [3] -4.45% | [4] -16.4% | [5] -5.7% | [6] -0.3%

CCN(CC)CCCC(C)Nc1cc(OC)c2nc(C)ccc2c1OC (centres undefined)
inactive: [1] -2.35% | [2] -0.4% | [3] -14.2% | [4] -5.9% | [5] -3.2% | [6] 14.9%

N#CCN1CCc2ccccc2C1
inactive: [1] -8.45% | [2] -7.15% | [3] -6.65% | [4] -33.9% | [5] -11.7% | [6] -6%

COc1cccc2c1OC1(N3CCOCC3)CCCCC1C2C[N+](=O)[O-] (centres undefined)
inactive: [1] 6.8% | [2] -14% | [3] 12.3% | [4] 3.35% | [5] -7.9% | [6] -11.1%

O=[N+]([O-])c1cccc(S/N=C/c2ccccc2O)c1
active: [1] 98.8% | [2] 99.5% | [3] 99.2% | [4] 97.5% | [5] 99.2% | [6] 99%

COc1ccc(/C=C2\N=C(c3ccc([N+](=O)[O-])cc3)OC2=O)cc1OC
inactive: [1] -5.35% | [2] -2.75% | [3] -14.8% | [4] -15.5% | [5] 0.25% | [6] -17.1%

O=c1[nH]c(-c2ccccc2)nc2nc3ccc([N+](=O)[O-])cc3[n+]([O-])c12
inactive: [1] 19.9% | [2] -2% | [3] -1.75% | [4] -7.55% | [5] -1% | [6] 7%

O=C(O)c1ccc(/C=N/N=C2c3ccccc3-c3ccccc32)cc1
active: [4] 72.1%
inactive: [1] 66.6% | [2] 35.5% | [3] 41% | [5] -4.5% | [6] 64.2%

C=C1c2nc3ccccc3n2C=C(c2ccccc2)N1c1ccc(OC)cc1
inactive: [1] -6.5% | [2] 15.3% | [3] -9.25% | [4] -5.85% | [5] 17.5% | [6] 7.05%

C/C(CC1=CCCCC1)=N\NC(N)=O
inactive: [1] -18.4% | [2] -17.9% | [3] -20.9% | [4] -27.9% | [5] -4.65% | [6] -12.7%

C#CCN(Cc1ccc2nc(-c3ccccc3)c(Cl)nc2c1)c1cc(OC)c(OC)c(OC)c1
inactive: [1] 14.8% | [2] -12.6% | [3] -16.9% | [4] -23.4% | [5] -26.1% | [6] 4.75%

CCCCCCCCN1C(=O)CCC1=O
inactive: [1] -1.45% | [2] -19.4% | [3] -6.3% | [4] 0.5% | [5] -14.9% | [6] -0.5%

NC(Cc1ccccc1)C(=O)NC(Cc1ccccc1)C(=O)O (stereo not drawn) (H-Phe-Phe-OH; configuration not given here)
inactive: [1] 19.6% and 11.1% | [2] -0.8% and -19.4% | [3] 12.6% and -2.9% | [4] -16.1% and -19.3% | [5] 6.2% and 4.05% | [6] 1.6% and 7.7%

CC1(C)COC(=S)N1
inactive: [1] -3% and -28.6% | [2] 6.85% and -21.8% | [3] 0.5% and -14.8% | [4] 11.4% and -25.3% | [5] 9.55% and -26.9% | [6] 19.1% and -27.2%
